Data as given in the supplement of paper PMC8728848.
The sample as a whole holds a higher share of the strongest signals than the screen did.

B1: TREM-2 (Mus musculus), Q99NH8 (protein)
chain: MGPLHQFLLLLITALSQALNTTVLQGMAGQSLRVSCTYDALKHWGRRKAWCRQLGEEGPCQRVVSTHGVWLLAFLKKRNGSTVIADDTLAGTVTITLKNLQAGDAGLYQCQSLRGREAEVLQKVLVEVLEDPLDDQDAGDLWVPEESSSFEGAQVEHSTSRNQETSFPPTSILLLLACVLLSKFLAASILWAVARGRQKPGTPVVRGLDCGQDAGHQLQILTGPGGT
B2: Dectin-1 CTLD (Mus musculus), Q6QLQ4 (protein)
chain: MKYHSHIENLDEDGYTQLDFSTQDIHKRPRGSEKGSRAPSSPWRPIAVGLGILCFVVVVVAAVLGALAFWRHNSGRNPEEKDNFLSRNKENHKPTESSLDEKVAPSKASQTTGGFSQSCLPNWIMHGKSCYLFSFSGNSWYGSKRHCSQLGAHLLKIDNSKEFEFIESQTSSHRINAFWIGLSRNQSEGPWFWEDGSAFFPNSFQVRNTVPQESLLHNCVWIHGSEVYNQICNTSSYSICEKEL

Legend:
Experiment in all cases: glycan array binding signal (z-score within array); higher = stronger binding
Details in all cases: glycan notation: IUPAC condensed, linker removed
Fuc(a1-2)Gal(b1-4)GlcNAc = biological target: Fuc(a1-2)Gal(b1-4)GlcNAc
Procedure, shortened: (§1)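 Negative Z-scores can be read as non-binding. The Z-score is calculated within each array and then averaged across arrays of one protein sequence at different concentrations or buffers and across linkers. Arrays, 3228 in all, were curated from the Consortium for Functional Glycomics database and kept only where the protein sequence was available.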

[1] = biological target: Gal(b1-3)GalNAc(b1-4)[Neu5Ac(a2-3)]Gal(b1-4)Glc
Procedure, shortened: as §1

[2] = biological target: Gal(b1-3)[Fuc(a1-4)]GlcNAc
Procedure, shortened: as §1

[3] = biological target: Gal(b1-3)[GlcNAc(b1-6)]GalNAc
Procedure, shortened: as §1

[4] = biological target: Gal(b1-4)GlcNAc(b1-3)Gal(b1-4)GlcNAc(b1-3)Gal(b1-4)GlcNAc
Procedure, shortened: as §1

[5] = biological target: Gal(b1-4)GlcNAc(b1-6)[Gal(b1-3)]GalNAc
Procedure, shortened: as §1

Gal3S(b1-4)Glc6S = biological target: Gal3S(b1-4)Glc6S
Procedure, shortened: as §1

Gal3S(b1-4)GlcNAc6S = biological target: Gal3S(b1-4)GlcNAc6S
Procedure, shortened: as §1

Gal3S6S(b1-4)GlcNAc = biological target: Gal3S6S(b1-4)GlcNAc
Procedure, shortened: as §1

Gal3S6S(b1-4)GlcNAc6S = biological target: Gal3S6S(b1-4)GlcNAc6S
Procedure, shortened: as §1

Gal6S(b1-4)Glc6S = biological target: Gal6S(b1-4)Glc6S
Procedure, shortened: as §1

[6] = biological target: GlcNAc(b1-6)Gal(b1-4)GlcNAc
Procedure, shortened: as §1

[7] = biological target: Man(a1-2)Man(a1-2)Man(a1-3)Man
Procedure, shortened: as §1

[8] = biological target: Neu5Ac(a2-3)Gal(b1-3)GlcNAc6S
Procedure, shortened: as §1

[9] = biological target: Neu5Ac(a2-3)Gal(b1-4)GlcNAc
Procedure, shortened: as §1

[10] = biological target: Neu5Ac(a2-3)Gal(b1-4)[Fuc(a1-3)]GlcNAc(b1-3)Gal(b1-4)GlcNAc
Procedure, shortened: as §1

[11] = biological target: Neu5Ac(a2-3)[GalNAc(b1-4)]Gal(b1-4)Glc
Procedure, shortened: as §1

[12] = biological target: Neu5Ac(a2-3)[Neu5Ac(a2-6)]GalNAc
Procedure, shortened: as §1

Neu5Ac(a2-8)Neu5Ac = biological target: Neu5Ac(a2-8)Neu5Ac
Procedure, shortened: as §1

Fuc(a1-4)GlcNAc = biological target: Fuc(a1-4)GlcNAc
Procedure, shortened: as §1

Gal(b1-2)Gal = biological target: Gal(b1-2)Gal
Procedure, shortened: as §1

Gal(b1-3)Gal = biological target: Gal(b1-3)Gal
Procedure, shortened: as §1

[13] = biological target: Gal(b1-3)[Neu5Ac(a2-6)]GlcNAc
Procedure, shortened: as §1

[14] = biological target: Gal3S(b1-3)[Fuc(a1-4)]GlcNAc
Procedure, shortened: as §1

Gal4S6S(b1-4)GlcNAc = biological target: Gal4S6S(b1-4)GlcNAc
Procedure, shortened: as §1

GlcA(b1-3)Gal = biological target: GlcA(b1-3)Gal
Procedure, shortened: as §1

[15] = biological target: GlcNAc(b1-3)Gal(b1-4)GlcNAc(b1-3)Gal(b1-4)GlcNAc
Procedure, shortened: as §1

[16] = biological target: GlcNAc(b1-4)[GlcNAc(b1-6)]GalNAc
Procedure, shortened: as §1

Kdn(a2-3)Gal(b1-3)GlcNAc = biological target: Kdn(a2-3)Gal(b1-3)GlcNAc
Procedure, shortened: as §1

[17] = biological target: Man(a1-2)Man(a1-2)Man(a1-3)[Man(a1-2)Man(a1-6)[Man(a1-3)]Man(a1-6)]Man(b1-4)GlcNAc(b1-4)GlcNAc
Procedure, shortened: as §1

[18] = biological target: Man(a1-2)Man(a1-3)[Man(a1-2)Man(a1-6)]Man
Procedure, shortened: as §1

Man(b1-4)GlcNAc = biological target: Man(b1-4)GlcNAc
Procedure, shortened: as §1

[19] = biological target: Neu5Ac(a2-3)Gal(b1-3)GlcNAc
Procedure, shortened: as §1

[20] = biological target: Neu5Ac(a2-3)Gal(b1-3)[Neu5Ac(a2-6)]GalNAc
Procedure, shortened: as §1

[21] = biological target: Neu5Ac(a2-3)Gal(b1-4)[Fuc(a1-3)]GlcNAc(b1-3)Gal(b1-4)[Fuc(a1-3)]GlcNAc(b1-3)Gal(b1-4)[Fuc(a1-3)]GlcNAc
Procedure, shortened: as §1

Neu5Ac(a2-6)GalNAc = biological target: Neu5Ac(a2-6)GalNAc
Procedure, shortened: as §1

[22] = biological target: Neu5Ac(a2-8)Neu5Ac(a2-8)Neu5Ac
Procedure, shortened: as §1

Row | Binder | glycan array binding signal (z-score) (Fuc(a1-2)Gal(b1-4)GlcNAc) | glycan array binding signal (z-score) [1] | glycan array binding signal (z-score) [2] | glycan array binding signal (z-score) [3] | glycan array binding signal (z-score) [4] | glycan array binding signal (z-score) [5] | glycan array binding signal (z-score) (Gal3S(b1-4)Glc6S) | glycan array binding signal (z-score) (Gal3S(b1-4)GlcNAc6S) | glycan array binding signal (z-score) (Gal3S6S(b1-4)GlcNAc) | glycan array binding signal (z-score) (Gal3S6S(b1-4)GlcNAc6S) | glycan array binding signal (z-score) (Gal6S(b1-4)Glc6S) | glycan array binding signal (z-score) [6] | glycan array binding signal (z-score) [7] | glycan array binding signal (z-score) [8] | glycan array binding signal (z-score) [9] | glycan array binding signal (z-score) [10] | glycan array binding signal (z-score) [11] | glycan array binding signal (z-score) [12] | glycan array binding signal (z-score) (Neu5Ac(a2-8)Neu5Ac) | glycan array binding signal (z-score) (Fuc(a1-4)GlcNAc) | glycan array binding signal (z-score) (Gal(b1-2)Gal) | glycan array binding signal (z-score) (Gal(b1-3)Gal) | glycan array binding signal (z-score) [13] | glycan array binding signal (z-score) [14] | glycan array binding signal (z-score) (Gal4S6S(b1-4)GlcNAc) | glycan array binding signal (z-score) (GlcA(b1-3)Gal) | glycan array binding signal (z-score) [15] | glycan array binding signal (z-score) [16] | glycan array binding signal (z-score) (Kdn(a2-3)Gal(b1-3)GlcNAc) | glycan array binding signal (z-score) [17] | glycan array binding signal (z-score) [18] | glycan array binding signal (z-score) (Man(b1-4)GlcNAc) | glycan array binding signal (z-score) [19] | glycan array binding signal (z-score) [20] | glycan array binding signal (z-score) [21] | glycan array binding signal (z-score) (Neu5Ac(a2-6)GalNAc) | glycan array binding signal (z-score) [22]
1 | B1 | -0.407 | -0.342 | -0.368 | -0.349 | -0.287 | -0.354 | 4.24 | 4.02 | 4.4 | 4.74 | 3.17 | -0.382 | -0.305 | -0.078 | -0.391 | -0.043 | -0.373 | 0.289 | -0.304 |  |  |  |  |  |  |  |  |  |  |  |  |  |  |  |  |  | 
2 | B2 | -0.083 | -0.16 |  |  |  |  |  |  |  |  |  |  |  |  |  | -0.03 |  | -0.211 |  | -0.141 | -0.384 | -0.471 | -0.392 | -0.474 | -0.021 | 4.11 | -0.18 | 9.99 | -0.044 | 0.004 | -0.241 | -0.259 | -0.294 | -0.324 | 7.53 | 0.06 | 5.28
